From PubChem BioAssay come the findings set out here.

The structures appear in SMILES notation. For some of these results: Entries with a potency or affinity are not part of this list. Activity calls are given as the source filed them. Unless noted, how the calls were made is not given here.

Test [1] concerns Aerobactin synthetase IucA (Klebsiella pneumoniae, hypervirulent). Briefly: biochemical IucA inhibition screen of LOPAC library by absorbance (AID 1346212).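 Further: 100% = no compound wells and 0% = no enzyme wells.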 Particulars: IucA enzyme assay, absorbance (OD) readout; stronger effect = lower value;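 tested at 8 µM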.
Test [2] relates to Aerobactin synthetase IucA (Klebsiella pneumoniae hvKP1). Briefly: IucA enzyme inhibition, primary screen, biochemical, Spectrum library (AID 1346200).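 Further: 100% = wells without compound and 0% = wells lacking enzyme.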 To be noted: malachite green pyrophosphate, A620, at 8 µM, stronger effect = lower value.
Test [3] deals with Mitogen-activated protein kinase 7 (Homo sapiens) (UniProt Q13164). Briefly: Gal4-ERK5 driven luciferase induction – cell-based, HTS, primary screen (AID 1508626;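 active means luciferase signal above three times the same-plate solvent-only control wells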;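 further: luciferase driven by Gal4-ERK5 fusion binding five Gal4 sites before minimal TATA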). Particulars: HeLa Gal4-ERK5 transactivation, 18 h, at 5 µM, stronger effect = higher value.
Chain of Mitogen-activated protein kinase 7 (Homo sapiens) (Q13164 whole entry, looked up, the tested form may be a part): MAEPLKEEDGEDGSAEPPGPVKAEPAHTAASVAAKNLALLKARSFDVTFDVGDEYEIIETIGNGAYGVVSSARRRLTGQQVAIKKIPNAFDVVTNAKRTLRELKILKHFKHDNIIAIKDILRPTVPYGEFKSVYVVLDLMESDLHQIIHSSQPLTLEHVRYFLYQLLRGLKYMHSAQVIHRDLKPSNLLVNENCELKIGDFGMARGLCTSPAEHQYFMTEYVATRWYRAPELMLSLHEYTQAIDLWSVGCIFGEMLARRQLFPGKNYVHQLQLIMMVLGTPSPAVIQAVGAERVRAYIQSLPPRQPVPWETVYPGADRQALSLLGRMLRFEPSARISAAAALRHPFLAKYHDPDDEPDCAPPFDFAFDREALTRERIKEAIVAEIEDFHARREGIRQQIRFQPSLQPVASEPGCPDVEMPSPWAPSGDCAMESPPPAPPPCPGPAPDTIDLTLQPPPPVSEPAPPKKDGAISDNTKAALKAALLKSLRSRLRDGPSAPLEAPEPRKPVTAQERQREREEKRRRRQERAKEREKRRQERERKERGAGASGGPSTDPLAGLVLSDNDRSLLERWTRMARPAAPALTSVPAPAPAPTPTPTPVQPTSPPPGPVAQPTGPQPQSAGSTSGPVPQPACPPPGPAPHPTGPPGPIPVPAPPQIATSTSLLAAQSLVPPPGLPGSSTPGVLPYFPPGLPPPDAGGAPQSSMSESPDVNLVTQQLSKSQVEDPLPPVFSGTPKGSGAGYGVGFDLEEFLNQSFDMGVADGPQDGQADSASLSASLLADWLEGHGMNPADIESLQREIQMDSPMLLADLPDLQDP
Test [4] is described as follows: blockers of polyQ-driven CASP3 activation – cell-based (AID 1583). Particulars: polyglutamine-induced caspase-3 activation, cell assay; stronger effect = higher value;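 tested at 10 µM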.
The nature of test [5]: yeast 75Q aggregation reduction – 75Q-TubU reporter (AID 1593). Particulars: Yeast 75Q polyglutamine aggregation reporter.
Test [6] can be described thus: restoration of touch response, mutant HTT neurons – whole organism, C. elegans mechanosensory neurons, N-terminal huntingtin (AID 1599). Particulars: C. elegans polyQ-huntingtin mechanosensory neurons, stronger effect = higher value.
The nature of test [7]: blockers of cytochrome c efflux from mitochondria – biochemical, purified mitochondria (AID 1603).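 Further: mouse liver mitochondria challenged with calcium chloride; signal normalized to the plate average as 100%.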 To be noted: stronger effect = lower value.
Test [8] can be described thus: polyglutamine aggregate formation blockers (AID 1604). Particulars: polyglutamine-induced protein aggregation inhibition assay; stronger effect = higher value; tested at 2.5 µM.
The nature of test [9]: glutamate transport activators, MN-1 cells, MN-1 cell line (AID 1612).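 Further: tested at 1 µM final; 0% = mean of DMSO vehicle wells on each plate; positive means more glutamate uptake than control and negative means less.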 Particulars: MN-1 motor neuron cells, stronger effect = higher value.
Test [10] can be described thus: GFP-Q80 aggregate reduction, neuronal-like cells, cell-based, NGF-treated PC12, GFPQ80 (AID 1614).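 Further: lower means fewer inclusions and 0 means no inclusions at all.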 Particulars: PC12 NGF-treated GFP-polyQ80 inclusion reduction.
A short description of test [11]: 75Q-TubH aggregate inhibition, S. cerevisiae, yeast (AID 1616). To be noted: S. cerevisiae 75Q-TubH polyglutamine aggregation suppression; stronger effect = higher value.
Test [12] can be described thus: P. berghei load reduction in hepatocytes – cell-based, HepG2, luciferase luminescence, HepG2 viability, primary screen (AID 624349; in the data active means parasite load remaining mostly below about 12%, no sharp cut-off; inactive means mostly above about 10%;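 further: 100% = mean of DMSO negative control wells on the same plate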). Particulars: P. berghei liver stage in HepG2, luciferase luminescence, concentration not given here; parasite load remaining: stronger effect = lower value; viability: measured here: HepG2 viability without parasites.
A short description of test [13]: chitosan synthesis blockers in C. neoformans – flow cytometry, Cibacron Brilliant Red staining (AID 1347148).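 Further: compound exposure lasted three days at 37 degrees C.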 Particulars: Cryptococcus neoformans chitosan, stronger effect = lower value; at 10 µM unless noted.

With `CC(=O)SCC[N+](C)(C)C`, the remaining activity in test [1] is 117% (inactive).
As to `C=C[C@@H]1C2=CCOC(=O)C2=CO[C@H]1O[C@@H]1O[C@H](CO)[C@@H](O)[C@H](O)[C@H]1O`, the activity remaining in test [2] is 126% (inactive). The luciferase signal in test [3] was 64 AU (inactive).
With `CCC(C)C(=O)O[C@H]1[C@H](O)C2C(CN3CC(C)CCC3[C@@]2(C)O)C2C[C@]34O[C@]5(O)C(OC(=O)C(C)(O)C(C)O)CC[C@@]3(C)C5C(OC(C)=O)[C@@H](OC(C)=O)C4[C@@]21O` (stereo partly specified), the inhibition in test [4] came out at 19.1%. In test [5], this molecule showed a score of 1.45. The same molecule yielded a rescue above control in test [6] of -3.98. For the same molecule, the cytochrome c release ratio in [7] was 1. Besides, in test [8], the inhibition of aggregation came to 1.96%. The molecule also came in with a glutamate uptake change in test [9] of 2.79%. This molecule also yielded an inclusion score in test [10] of 2. This molecule also came in with an aggregation suppression score in test [11] of 1.75. Moreover, in test [12], the parasite load remaining is 75% (inactive) and the viability was determined as 68.5%. In test [2], the activity remaining was 107% (inactive).
For the molecule `C/C=C(\C)C(=O)O[C@H]1C[C@@H](OC(C)=O)[C@@]2(C(=O)OC)CO[C@@H]3C2[C@]12CO[C@](O)(C(=O)OC)[C@H]2[C@](C)(C12O[C@@]1(C)[C@H]1C[C@@H]2OC2OC=C[C@@]21O)[C@@H]3O` (stereo partly specified), in test [4], the inhibition came to 0.47%. Further, the score in [5] came out at 1.31. Besides, in test [6], the rescue above control is 3.11. For the same molecule, in test [7], the cytochrome c release ratio is 1.46. Besides, the inhibition of aggregation in test [8] amounted to 72.4%. The glutamate uptake change in test [9] came out at 12.4%. Also, the inclusion score in test [10] is 2. The molecule further registered an aggregation suppression score in test [11] of 1. Further, in test [12], the parasite load remaining is 62.6% (inactive) and the viability was found to be 97.8%. In addition, the activity remaining in test [2] is 89% (inactive).
Regarding `CSC(N)=NCCC[C@H](N)C(=O)O`, the remaining activity in test [1] was 123% (inactive).
On to `CC(=O)C1=C(O)C2C3c4c[nH]c5cccc(c45)CC3C(C)(C)N2C1=O` (stereo unspecified), for which the inhibition in test [4] is -21.2%. For the same molecule, the score in test [5] is -0.21. In test [6], this molecule registered a rescue above control of 9.72. The cytochrome c release ratio in test [7] amounted to 1.1. Further, in test [8], the inhibition of aggregation is -15.2%. Also, the glutamate uptake change in [9] was found to be 28.8%. Further, the aggregation suppression score in test [11] was determined as 0.0191. In test [2], the activity remaining was 102% (inactive). Moreover, the fold fluorescence in [13] was 4.14 [at 148.6 µM] (inactive).
As for `CC12CCCCC1(Br)[N+](=O)N2[O-]` (stereo unspecified), the activity remaining in test [2] was 108% (inactive). For the same molecule, in test [3], the luciferase signal was 64 AU (inactive).
For the molecule `NCCNC(=O)c1ncsc1-c1cccc(F)c1`, in test [1], the remaining activity was 88.1% (inactive).
As to `O=c1ccc2c(O)c3ccoc3cc2o1`, the activity remaining in test [2] is 96.6% (inactive). Also, in test [3], the luciferase signal is 32 AU (inactive).
Consider `O=C1Nc2ccc(I)cc2/C1=C/c1cc(Br)c(O)c(Br)c1`, for which the remaining activity in [1] is 113% (inactive).
For the molecule `CC(C)Cc1ccc([C@H](C)C(=O)O)cc1`, in test [1], the remaining activity is 111% (inactive).
Same read-out and setting: under `N[C@H]1CONC1=O` stands 113% (inactive); under `OC(CN1CCC(Cc2ccc(F)cc2)CC1)c1ccc(Cl)cc1` (stereo unspecified), 99.6% (inactive).
Consider `[N-]=[N+]=Nc1ccc(C(=O)CSC[C@H](NC(=O)CC[C@H](N)C(=O)O)C(=O)NCC(=O)O)cc1`, for which the remaining activity in [1] is 116% (inactive).
Regarding `CN(CC[C@@H](Oc1ccc(C(F)(F)F)cc1)c1ccccc1)CC(=O)O`, the remaining activity in test [1] is 118% (inactive).
On to `N[C@@H](Cc1ccc(F)cc1)C(=O)O`, for which, in test [1], the remaining activity was 95% (inactive).
For `Nc1ccc2c3c(cccc13)C(=O)NC2=O`, in test [1], the remaining activity is 112% (inactive).
On to `O=c1cc(-c2ccccc2)[nH]c2nc(Cl)ccc12`, for which, in [1], the remaining activity is 117% (inactive).
In the case of `COc1cc(OC)c(/C=C2/C(=O)Nc3ccccc32)c(OC)c1`, the remaining activity in test [1] was 99.3% (inactive).
Turning to `CC#CCOC(=O)c1c(C)nc2sc3c(c2c1N)CCC(O)C3` (stereo unspecified), the remaining activity in [1] is 113% (inactive).
Turning to `NC[C@@H]1O[C@H](C23CC4CC(CC(C4)C2)C3)Cc2c1ccc(O)c2O`, the remaining activity in [1] is 111% (inactive).
Turning to `CCCCCCCCCCCCCCCCCC(=O)OC(CC(=O)O)C[N+](C)(C)C` (stereo unspecified), in test [1], the remaining activity was 96.1% (inactive).
Same read-out and setting: the result for `O=C(N[C@@H](Cc1ccccc1)C(=O)CCl)OCc1ccccc1` reads 111% (inactive).
Turning to `O=C(O)C1=CCNCC1`, the remaining activity in test [1] is 95.2% (inactive).
In the case of `N#C/C(=C\c1ccc(O)c(O)c1)C(=O)NCCCc1ccccc1`, the remaining activity in test [1] is 103% (inactive).
As for `CC(=O)O[C@H]1C(=O)[C@@]2(C)[C@H]([C@H](OC(=O)c3ccccc3)[C@]3(O)C[C@H](OC(=O)[C@H](O)[C@@H](NC(=O)c4ccccc4)c4ccccc4)C(C)=C1C3(C)C)[C@]1(OC(C)=O)CO[C@@H]1C[C@@H]2O`, the remaining activity in test [1] was 94.8% (inactive).
Same read-out and setting: under `Nc1nc2c(ncn2COC(CO)CO)c(=O)[nH]1` stands 111% (inactive).
On the same count and under the same terms, the result for `COc1cc2nc(N3CCN(C(=O)C4COc5ccccc5O4)CC3)nc(N)c2cc1OC` (stereo unspecified) reads 92.2% (inactive); that for `N[C@@H](CCC(=O)N[C@@H](CSN=O)C(=O)NCC(=O)O)C(=O)O`, 119% (inactive); that for `CC1CN(S(=O)(=O)c2cccc3cnccc23)CCN1` (stereo unspecified), 102% (inactive).
Consider `CN1CC[C@]2(CCN3CCc4c(oc5ccccc45)[C@@H]3C2)N(C)C1=O`, for which the remaining activity in test [1] was 109% (inactive).
Turning to `NC1CONC1=O` (stereo unspecified), the remaining activity in [1] is 120% (inactive).
On the same count and under the same terms, the result for `O=c1[nH]c2ccccc2n1CCCN1CCN(C(c2ccccc2)c2ccccc2)CC1` reads 116% (inactive).
Same read-out and setting: the result for `NC1(C(=O)O)CCCCC1` reads 125% (inactive); that for `CNCCc1cnc(CCC(c2ccccc2)c2ccccc2)[nH]1`, 110% (inactive).
As to `CC(C(O)c1ccc(O)cc1)N1CCC(Cc2ccccc2)CC1` (stereo unspecified), the remaining activity in test [1] was 105% (inactive).
On to `O=c1[nH]c2cc([N+](=O)[O-])c([N+](=O)[O-])cc2[nH]c1=O`, for which the remaining activity in test [1] was 101% (inactive).
As to `CN(C)CC/C=C1\c2ccccc2COc2ccccc21`, the remaining activity in test [1] was 121% (inactive).
Turning to `C[N+](C)(C)CCOC(=O)CCC(=O)OCC[N+](C)(C)C`, the remaining activity in test [1] was 123% (inactive).
The same measure, in the same setting: under `C[C@]12CC[C@@H]3c4ccc(O)cc4CC[C@H]3[C@@H]1CC[C@@H]2O` stands 99.8% (inactive).
On the same count and under the same terms, the result for `Nc1nc(Cl)nc2c1ncn2[C@@H]1O[C@H](CO)[C@@H](O)[C@H]1O` reads 115% (inactive).
Regarding `CC(=O)N[C@H](C(=O)O)C(C)(C)SN=O`, in test [1], the remaining activity was 117% (inactive).
On to `Nc1ncnc2c1ncn2C1CCCC1`, for which, in test [1], the remaining activity is 120% (inactive).
In the case of `CC(=O)/C(C)=N/O`, the remaining activity in test [1] is 106% (inactive).
Same read-out and setting: the result for `CCCC(=O)NCCc1c2n(c3ccc(OC)cc13)Cc1ccccc1-2` reads 89.8% (inactive).

As a reminder, the remaining activity is the signal under treatment as a percentage of the control signal. The inhibition is the change of the read-out against control, counted positive when it falls. A word on the viability: it is the share of living cells, or the viability signal relative to a control.
